GSH fluor = GSH bead compound fluorescence profile; GSH beads flow cytometry, compound fluorescence 488/530 nm; stronger effect = higher value; fluorescence (KMESF) at 10 µM; actives 0.25% (n = 190,000); in the data active = fluorescence above about 89;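 note: glutathione beads carrying GST-tagged Bcl family fusion proteins plus one bare bead set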
RGS16-Gao = RGS16-Galphao interaction regulator (human). binding response (% of control), % at 10 µM. actives 0.38% (n = 220,000). O15492+P09471. bead-based flow cytometry RGS16-Galphao binding, fluorescence; actives lie on both sides. AID 1441;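 note: Galphao activated by GDP with aluminum fluoride before binding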
RGS7-Gao = modulates binding of RGS7 to human Galphao. binding response (% of control), % at 10 µM. actives 0.35% (n = 220,000). Multiplexed bead flow cytometry; actives lie on both sides. P09471; in the data active = binding response below about 49% or above about 150%; inconclusive = no clear call, values can overlap the other calls; inactive = in between;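 note: fluorescent Galphao held in activated GDP-AlF4 state binding bead-coupled RGS7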
Target sequence (P09471 whole entry, looked up): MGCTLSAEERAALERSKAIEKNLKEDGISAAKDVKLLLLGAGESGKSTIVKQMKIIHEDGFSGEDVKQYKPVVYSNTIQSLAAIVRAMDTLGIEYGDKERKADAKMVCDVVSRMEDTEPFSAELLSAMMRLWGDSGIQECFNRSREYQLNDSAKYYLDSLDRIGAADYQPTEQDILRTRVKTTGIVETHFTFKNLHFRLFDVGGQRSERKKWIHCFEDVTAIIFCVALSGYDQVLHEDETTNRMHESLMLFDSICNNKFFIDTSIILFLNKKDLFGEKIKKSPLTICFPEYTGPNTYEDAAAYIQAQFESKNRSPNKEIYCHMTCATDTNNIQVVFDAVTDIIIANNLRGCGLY
Avidin fluor = avidin bead compound fluorescence profile; fluorescence (KMESF) at 10 µM; Avidin beads, compound fluorescence 488/530 nm, flow cytometry; stronger effect = higher value; actives 0.38% (n = 220,000); AID 1775; in the data active = fluorescence above about 47
RGS4-Gao reg = modulates binding of RGS4 to human Galphao; P09471; Multiplexed bead flow cytometry; actives lie on both sides; binding response (% of control), % at 10 µM; actives 0.33% (n = 220,000); AID 1415; in the data active = binding response below about 49% or above about 150%; inactive = in between;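 note: fluorescent Galphao activated with aluminum fluoride binding bead-coupled RGS4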
RGS8-Gao = regulators of human RGS8-Galphao interaction; P09471; multiplexed bead flow cytometry, RGS8-Galphao binding; actives lie on both sides; response (percent of control binding), % at 10 µM; actives 0.34% (n = 220,000); in the data active = response below about 60% or above about 140%; inactive = in between;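 note: Galphao activated as the GDP aluminium fluoride complex binding bead-coupled RGS8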
RGS4-Gao HTS = regulators of human RGS4-Galphao interaction | shares compounds with RGS16-Gao | multiplexed bead flow cytometry, RGS–Galpha-o binding | RGS4–Galpha-o binding response, % at 10 µM | actives 99% (n = 1,600);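 note: fluorescently labeled Galpha-o bound to GDP with aluminium fluoride binding biotinylated RGS beads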
Target sequence (P09471 whole entry, looked up): as above
Target sequence (P49798 whole entry, looked up): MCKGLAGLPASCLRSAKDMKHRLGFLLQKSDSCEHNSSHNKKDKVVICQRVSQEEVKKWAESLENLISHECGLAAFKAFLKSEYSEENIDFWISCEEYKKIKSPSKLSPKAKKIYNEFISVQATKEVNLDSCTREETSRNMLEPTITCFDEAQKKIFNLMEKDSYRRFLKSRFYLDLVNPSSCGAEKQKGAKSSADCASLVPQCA
Avidin counter = biotin-avidin bead binding disruption counter-screen. shares compounds with RGS16-Gao. streptavidin beads, fluorescein-biotin binding, flow cytometry. inhibition, % at 10 µM. 1,700 tested, under 10 active. AID 1783;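 active = inhibition above 50%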;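 note: median green fluorescence of gated singlet beads compared with DMSO control wells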
RGS8-Gao single = RGS8-Galphao interaction regulation, single point confirmation; binding response (% of control), % at 10 µM; actives 3% (n = 1,700); bead-based flow cytometry RGS8-Galphao binding, fluorescence; actives lie on both sides; AID 1836; shares compounds with RGS16-Gao; in the data active = binding response below about 72% or above about 130%; inactive = in between;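 note: Galphao activated as GDP AlF4 complex before binding bead RGS8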
RGS7-Gao single = RGS7-Galphao interaction regulation, single point confirmation. shares compounds with RGS16-Gao. bead-based flow cytometry RGS7-Galphao binding; actives lie on both sides. response (percent of control binding), % at 10 µM. actives 7.8% (n = 1,700). AID 1837; in the data active = response below about 75% or above about 130%; inactive = in between;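 note: fluorescent Galphao activated with GDP and aluminum fluoride binding bead-coupled RGS7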
RGS16-Gao single = confirmation of regulators of human RGS16-Galphao interaction; shares compounds with RGS16-Gao; bead-based flow cytometry, RGS16-Galphao binding; actives lie on both sides; response (% of control binding), % at 10 µM; actives 4% (n = 1,700); AID 1838; in the data active = response below about 74% or above about 130%; inactive = in between;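 note: Galphao activated as the GDP aluminium fluoride complex binding bead-coupled RGS16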
RGS4-Gao confirm = confirmation of regulators of human RGS4-Galphao interaction. shares compounds with RGS16-Gao. actives 4% (n = 1,700). RGS4-Galphao binding, multiplexed bead flow cytometry; actives lie on both sides. binding response (% of control), % at 10 µM. AID 1840; in the data active = binding response below about 74% or above about 130%; inactive = in between
RGS19-Gao single = RGS19-Galphao interaction regulation, single point confirmation | shares compounds with RGS16-Gao | bead-based flow cytometry RGS19-Galphao binding; actives lie on both sides | response (percent of control binding), % at 10 µM | actives 5% (n = 1,700) | AID 1841; in the data active = response below about 50% or above about 160%; inactive = in between
Hits are given with their value; 0 = inactive; ? = inconclusive; - = no result shown; + = active, no number; [ ] = another dose, or the depositor's remark. Shown are actives, neighbours in structure and some others; about 1.2% of the full set was active somewhere. Unless noted, the rule behind the calls is not given here.

SMILES	GSH fluor	RGS16-Gao	RGS7-Gao	Avidin fluor	RGS4-Gao reg	RGS8-Gao	Avidin counter	RGS8-Gao single	RGS7-Gao single	RGS16-Gao single	RGS4-Gao confirm	RGS19-Gao single	others
CCCn1c(SCC(=O)Nc2cccc(Cl)c2Cl)n[nH]c1=O	0	0	0	0	0	0	-	-	-	-	-	-
CCC1CCC(c2nnc(-c3ccc(Br)cc3)o2)CC1 (stereo unspecified)	0	13	0	0	0	0	0	0	0	0	0	0	RGS4-Gao HTS=89
CCOC(=O)c1c(-c2ccccc2Cl)csc1NC(=O)c1cc(S(=O)(=O)N2CCOCC2)ccc1C	0	0	0	0	0	0	-	-	-	-	-	-
CCCCn1c(SCC(=O)N2CCCc3ccccc32)nc2c1c(=O)n(C)c(=O)n2C	0	0	0	0	0	0	-	-	-	-	-	-
CCc1nnc(NC(=O)CSc2nnc3ncccn23)s1	0	0	0	0	0	0	-	-	-	-	-	-
Cn1c(=O)[nH]c(NC2CCCCC2)c(N=O)c1=O	0	0	0	0	0	0	-	-	-	-	-	-
COc1ccc(-n2ncc3c(=O)n(CC(=O)Nc4ccc(S(=O)(=O)N5CCOCC5)cc4)cnc32)cc1	0	0	0	0	0	0	-	-	-	-	-	-
S=C(NN=C(C1CC1)C1CC1)Nc1ccccc1	0	0	0	0	0	0	-	-	-	-	-	-
O=C(COc1ccc(/C=N/NC(=O)c2cc3ccccc3o2)cc1Cl)Nc1ccccc1	116	0	218[activator]	49	373[activator]	225[activator]	0	0	0	0	0	166[activator]
O=C(CN1CCN(c2ccccc2O)CC1)NCCCc1ccccc1	0	0	0	0	0	0	-	-	-	-	-	-
NC(=O)C1CCN(C(=O)Nc2csc3ccccc23)CC1	-	0	?	0	0	0	0	0	0	0	0	0
COC(OC)c1ccnc(-c2ccc(OC(=O)c3cccs3)cc2)n1	0	13.2	?	0	23.1	15.1	0	0	0	0	0	0
N#Cc1c(-c2ccccc2)nc(SCC(=O)N(c2ccccc2)c2ccccc2)[nH]c1=O	0	0	0	0	0	50	0	0	0	0	0	0	RGS4-Gao HTS=77
CCN(CC)S(=O)(=O)c1ccc(Cl)c(C(=O)Oc2cccc(-c3cnc4ccccc4n3)c2)c1	0	0	0	0	0	0	-	-	-	-	-	-
COC(=O)C1=C(C)N(C)C(=S)NC1c1c(OC)ccc2ccccc12 (stereo unspecified)	0	0	?	0	0	0	-	-	-	-	-	-
O=C(Nc1ccccn1)NC1CCS(=O)(=O)C1 (stereo unspecified)	0	-92.4	0	0	0	0	0	0	0	0	0	0	RGS4-Gao HTS=75.9
CCOC(=O)/C(C#N)=C/Nc1cc(C(=O)OCC)cc2c(OC)c(OC)ccc12	-	-5.8	?	0	-4.8	17	0	0	0	0	0	0
Cc1cccc(C)c1NC(=O)C(=O)c1cn(C)c2ccccc12	0	0	0	0	0	0	-	-	-	-	-	-
CC(C)(C)OC(=O)N1CCC(c2cc(=O)n3[nH]c(-c4ccc(Cl)cc4)cc3n2)CC1	0	0	44	0	33	47	0	0	0	0	0	0
C=CCn1c(COc2ccccc2)nnc1SCC(=O)Nc1ccc(S(N)(=O)=O)cc1	0	0	0	0	0	0	-	-	-	-	-	-
Cc1ccc(C2C3=C(CC(C)(C)CC3=O)Nc3onc(C)c32)cc1 (stereo unspecified)	0	0	0	-	0	-	0	0	0	0	0	0
Cc1ccn2c(CNCC3OCCc4ccccc43)c(C(=O)N3CCCCCC3)nc2c1 (stereo unspecified)	0	0	0	0	0	0	-	-	-	-	-	-
CCCN(CCC)c1nc(N(CCC)CCC)[nH]c(=O)n1	0	9.2	5.2	0	16.4	19.7	0	0	0	0	0	0
CCCC1=C(C(=O)OCC)C(c2sccc2C)n2ncnc2N1 (stereo unspecified)	-	0	?	0	0	0	-	-	-	-	-	-
CCOc1c(Br)cc(/C=C2/SC(=O)N(CC(=O)N3CCCC3)C2=O)cc1OC	0	0	0	0	0	0	-	-	-	-	-	-
SMILES	GSH fluor	RGS16-Gao	RGS7-Gao	Avidin fluor	RGS4-Gao reg	RGS8-Gao	Avidin counter	RGS8-Gao single	RGS7-Gao single	RGS16-Gao single	RGS4-Gao confirm	RGS19-Gao single	others
CC/C(=N/O)c1cnnc(SC)n1	0	16	0	0	0	0	0	0	0	0	0	0	RGS4-Gao HTS=95
Cc1ccc(C)c(NC(=O)C(c2ccccc2)N2CCOCC2)c1 (stereo unspecified)	0	0	0	0	0	0	-	-	-	-	-	-
COCCCNC(=O)c1ccc2c3c(onc13)-c1ccccc1C2=O	-	0	?	0	43	0	0	69	64	68	0	42
COC(=O)c1cc(NC(=O)CN2C(=O)CSC2=O)ccc1Cl	0	0	0	0	0	0	-	-	-	-	-	-
CC1=CC(C)(C)N=C(NC#N)N1	0	0	44	0	42	0	0	0	0	0	0	0
CCCCN(CCCC)S(=O)(=O)c1ccc(NS(=O)(=O)c2ccc(NC(C)=O)cc2)cc1	0	0	0	0	0	0	-	-	-	-	-	-
O=C(CCN1C(=O)/C(=C/c2ccccc2Cl)SC1=S)NC1=NCCS1	0	0	0	0	0	157[activator]	0	0	0	0	0	0	RGS4-Gao HTS=127
COc1ccc(-n2c3c(cc(C(=O)NNc4ccccc4)c2=O)C(=O)CC(C)(C)C3)cc1	0	0	47	0	47	59	0	0	0	0	0	0
O=C(CN1C(=O)COc2ccccc21)N(Cc1ccc2c(c1)OCO2)CC1CCCO1 (stereo unspecified)	0	0	0	0	0	0	-	-	-	-	-	-
COc1c(Br)cc(C(N)=O)cc1OCc1ccccc1	0	-1.3	0	0	0	0	0	0	0	0	0	0	RGS4-Gao HTS=77
C/C(N)=C(/C#N)C(=O)CSc1nc2ccccc2[nH]1	0	0	0	0	0	0	-	-	-	-	-	-

Screening results deposited in PubChem by NMMLSC.
